# PubChem BioAssay
# Inconclusive results are not listed. Active and inactive are the calls of the source. Rule as the data show it, unless noted: active = inhibition above about 80%; inactive = the rest.
# Columns and labels:
# [1] = growth inhibition of DIPG glioma cells, dose response, cell-based, SU-DIPG-XVII, MIPE5.0, CellTiter-Glo, qHTS (AID 1347060; cut-off not given, nearly all actives have AC50 up to about 26 µM); details: SU-DIPG-XVII viability, CellTiter-Glo ATP luminescence
# [2] = SU-DIPG-XXV glioma cell viability, MIPE5.0 library, qHTS (AID 1347068; cut-off not given, nearly all actives have IC50 up to about 30 µM)
# [3] = sensitizers of A549 cells to miR-34 induction, primary screen, imaging, A549 dox-inducible miR-34, nuclei and caspase counts (AID 1347080;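 active = compounds whose cell count with miR-34 switched on is under 0.7 times the count with it off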); details: A549 miR-34 inducible, Hoechst nuclei count, 48 h
# [4] = modifiers of HSF1 nuclear foci, imaging, Selleck Cancer Library (AID 1347162; in the data active = plate-normalised HSF1 focus index below about 0.46); details: human cells, at 10 µM; SSMD: measured here: HSF1 foci SSMD mean; cell count: measured here: cell number; plate-normalised HSF1 focus index: stronger effect = lower value
# [5] = survival rescue of mitochondrial mutant cells in low glucose, primary screen, MELAS cybrids, Rieske KO mouse fibroblasts, CellTiter-Glo (AID 1508586;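 active = mean z-score across replicates of 1.96 or higher in either the MELAS or the Rieske mutant cell line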;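 also: z relative to plate mean and SD of compound and empty wells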)
# [6] = LFS_MB_P medulloblastoma growth inhibition, cell-based, chromothripsis tumors, cisplatin or BGB combos (AID 1671449); details: LFS_MB_P medulloblastoma cells;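 also: cells exposed for 96 hours; 0% = vehicle DMSO and 100% = killing by high DMSO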
# [7] = HDN33 neuroblastoma growth inhibition, cell-based, chromothripsis tumors, cisplatin or BGB combos (AID 1671450); details: HDN33 neuroblastoma cells, stronger effect = higher value;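 also: cells exposed to compound for four days; 0% = vehicle DMSO and 100% = cell killing by high DMSO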
# [8] = ICB984 medulloblastoma cell growth inhibition, synergistic combos for chromothripsis tumors, cisplatin or BGB combos (AID 1671451; call rule not given here;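 also: cells exposed for 96 hours before readout; 0% = vehicle DMSO and 100% = killing by high DMSO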); details: ICB984 medulloblastoma cells, drug combinations, stronger effect = higher value
# [9] = LFS_MB_1R medulloblastoma cell growth inhibition, synergistic combos for chromothripsis tumors, cisplatin or BGB combos (AID 1671452); details: LFS_MB_1R medulloblastoma cells, stronger effect = higher value;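 also: cells exposed for 96 hours before readout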
# [10] = HTB85 osteosarcoma cell growth inhibition, synergistic combos for chromothripsis tumors, BGB or cisplatin IC20 combos (AID 1671453); details: HTB85 osteosarcoma cells, drug combinations, stronger effect = higher value;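 also: cells exposed for 96 hours before readout; 0% = vehicle DMSO and 100% = high DMSO killing control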
# [11] = CRL2098 osteosarcoma cell growth inhibition, synergistic combos for chromothripsis tumors, BGB or cisplatin IC20 combos (AID 1671454); details: CRL2098 osteosarcoma cells, drug combinations, stronger effect = higher value;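 also: cells exposed for 96 h before readout; 0% = vehicle DMSO and 100% = killing by high DMSO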
# [12] = HD-MB03 medulloblastoma cell growth inhibition, synergistic combos for chromothripsis tumors, BGB or cisplatin IC20 combos (AID 1671455; in the data active = inhibition above about 83%;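 also: 0% = vehicle DMSO and 100% = high DMSO as cytotoxic control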); details: HD-MB03 medulloblastoma cells, stronger effect = higher value
# [13] = UWB1.289 ovarian carcinoma cell growth inhibition, synergistic combos for chromothripsis tumors, BGB or cisplatin combos (AID 1671456); details: UWB1.289 ovarian carcinoma cells, stronger effect = higher value;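 also: cells exposed to compound for four days; 0% = vehicle DMSO and 100% = killing by high DMSO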
# [14] = LFS_MB_2R medulloblastoma cell growth inhibition, synergistic combos for chromothripsis tumors, cisplatin combos (AID 1671457); details: LFS_MB_2R medulloblastoma cells, stronger effect = higher value;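 also: cells exposed to compound for four days before readout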
# [15] = MDA-MB-436 breast carcinoma cell growth inhibition, synergistic combos for chromothripsis tumors, BGB or cisplatin combos (AID 1671458; call rule not given here;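 also: cells exposed for 96 hours; 0% = vehicle DMSO and 100% = killing by high DMSO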); details: MDA-MB-436 breast carcinoma growth inhibition, drug combinations, stronger effect = higher value
# [16] = UWB1.289_BRCA1 ovarian cancer growth, cell-based, BGB or cisplatin combinations (AID 1671459); details: UWB1.289 BRCA1 ovarian carcinoma, drug combinations, stronger effect = higher value
# [17] = human astrocyte viability loss, single and combined drugs, cytotoxicity control for chromothriptic childhood tumor combination screen, cell-based, BGB or cisplatin IC20 combos (AID 1671460); details: Human astrocytes, drug combinations, stronger effect = higher value;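 also: cells exposed to compounds for 96 hours before viability readout; 0% = vehicle and 100% = killing control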
# [18] = growth inhibition of BT084 medulloblastoma cells, cell-based, ICGC_MB145, cisplatin and BGB IC40 combos (AID 1671461); details: drug combinations, stronger effect = higher value;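 also: cells exposed to drugs for 96 hours; 0% = vehicle DMSO and 100% = high DMSO full killing control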
# [19] = growth inhibition of RCMB18 medulloblastoma cells, cell-based, cisplatin and BGB IC40 combos (AID 1671462); details: stronger effect = higher value;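 also: cells exposed to compound for four days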
# [20] = growth inhibition of CRL1545 osteosarcoma cells, cell-based, cisplatin and BGB IC20 combos (AID 1671464); details: stronger effect = higher value;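 also: cells exposed to compound for 96 hours before readout; 0% = vehicle DMSO and 100% = high DMSO killing control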
# [21] = measured here: combination with BGB IC40, at 0.05 µM
# [22] = measured here: with BGB IC20 combination, at 0.5 µM
# [23] = measured here: with cisplatin IC20 combination, at 0.5 µM
# [24] = measured here: combination with cisplatin, at 0.5 µM
# [25] = measured here: combination with cisplatin, at 5 µM
smiles,measurement,setting,value
Nc1nc(OCc2cc(Br)cs2)c2[nH]cnc2n1,outcome,[1],inactive
same,outcome,[2],inactive
same,fold change,"[3]; stronger effect = lower value, cell number ratio, induced over uninduced",0.799 (inactive)
same,fold change,[3]; measured here: relative caspase fold change +Dox/-Dox,0.415
same,cell count,"[3]; measured here: total cells with miR-34 induction, stronger effect = lower value",7150
same,cell count,[3]; measured here: total cells without miR-34 induction,8940
same,SSMD,[4],3.47
same,cell count,[4],6820
same,plate-normalised HSF1 focus index,[4],1.21 (inactive)
same,z-score,"[5]; MELAS cybrid survival, CellTiter-Glo 48 h, stronger effect = higher value",-0.686 (inactive)
same,z-score,"[5]; Rieske KO mouse fibroblast survival, CellTiter-Glo 72 h",-2.22
same,inhibition,"[6]; at 0.5 µM, stronger effect = higher value",-8.6% (inactive)
same,inhibition,"[6]; measured here: combination with BGB IC20, at 0.005 µM",6.06%
same,inhibition,"[6]; measured here: combination with BGB IC40, at 0.005 µM",-17.9%
same,inhibition,[6]; [21],-7.49%
same,inhibition,"[6]; measured here: combination with cisplatin, at 0.5 µM, stronger effect = higher value",-32.7%
same,inhibition,"[6]; measured here: combination with cisplatin, at 5 µM, stronger effect = higher value",3.43%
same,inhibition,"[7]; BGB combo, at 5 µM",-14.7%
same,inhibition,[7]; at 0.5 µM,-12.4% (inactive)
same,inhibition,"[7]; cisplatin combo, at 5 µM",-19.8%
same,inhibition,[7]; [22],-15.1%
same,inhibition,[7]; [23],-16.6%
same,inhibition,"[7]; single agent, at 5 µM",-22.4%
same,inhibition,"[8]; BGB IC20 combo, at 0.005 µM",-4.27%
same,inhibition,"[8]; BGB IC40 combo, at 0.005 µM",-37.5%
same,inhibition,"[8]; BGB IC40 combo, at 0.05 µM",-11.8%
same,inhibition,[8]; at 0.5 µM,-22.3% (inactive)
same,inhibition,"[8]; cisplatin combo, at 0.05 µM",-16.3%
same,inhibition,"[8]; cisplatin combo, at 0.5 µM",-26.5%
same,inhibition,"[8]; cisplatin combo, at 5 µM",-13.8%
same,inhibition,"[8]; measured here: 5 uM single agent, at 5 µM",4.33%
same,inhibition,[9]; at 0.5 µM,-20.5% (inactive)
same,inhibition,[9]; [21],-27%
same,inhibition,[9]; [24],-33.3%
same,inhibition,[9]; [25],-35.3%
same,inhibition,[10]; at 0.5 µM,-18.8% (inactive)
same,inhibition,"[10]; measured here: with BGB IC20, at 0.5 µM",-10.7%
same,inhibition,"[10]; measured here: with BGB IC20, at 5 µM",-21.3%
same,inhibition,"[10]; measured here: with cisplatin IC20, at 0.5 µM",-23.3%
same,inhibition,"[10]; measured here: with cisplatin IC20, at 5 µM",-10.7%
same,inhibition,"[10]; single agent, at 5 µM",-17.4%
same,inhibition,[11]; at 0.5 µM,-32.8% (inactive)
same,inhibition,"[11]; measured here: combination with BGB at IC20, at 0.5 µM",-25.4%
same,inhibition,"[11]; measured here: combination with cisplatin at IC20, at 0.5 µM",-22.4%
same,inhibition,[12]; at 0.5 µM,-4.96% (inactive)
same,inhibition,"[12]; measured here: combo with BGB at IC20, at 0.5 µM",-7.38%
same,inhibition,"[12]; measured here: combo with cisplatin at IC20, at 0.5 µM",-2.87%
same,inhibition,[13]; at 0.5 µM,7.84% (inactive)
same,inhibition,"[13]; measured here: inhibition with BGB combination, at 0.05 µM",-1.57%
same,inhibition,"[13]; measured here: inhibition with cisplatin combination, at 0.05 µM",-17.8%
same,inhibition,[14]; at 0.5 µM,18.8% (inactive)
same,inhibition,[14]; [24],-4.84%
same,inhibition,[14]; [25],6.55%
same,inhibition,[15]; at 0.5 µM,-3.23% (inactive)
same,inhibition,"[15]; measured here: BGB combination, at 0.5 µM",4.51%
same,inhibition,"[15]; measured here: BGB combination, at 5 µM",3.71%
same,inhibition,"[15]; measured here: cisplatin combination, at 0.5 µM",-3.58%
same,inhibition,"[15]; measured here: cisplatin combination, at 5 µM",5.35%
same,inhibition,"[16]; BGB combination, concentration series, at 5 µM",-10.7%
same,inhibition,[16]; at 0.5 µM,-6.34% (inactive)
same,inhibition,"[16]; cisplatin combination, concentration series, at 5 µM",8.18%
same,inhibition,[17]; at 0.5 µM,-4.57% (inactive)
same,inhibition,"[17]; measured here: combo with BGB IC20, at 0.5 µM",2.71%
same,inhibition,"[17]; measured here: combo with cisplatin IC20, at 0.5 µM",-8.58%
same,inhibition,[18]; at 0.5 µM,-0.821% (inactive)
same,inhibition,"[18]; cisplatin combination, at 0.5 µM",-10.5%
same,inhibition,"[18]; cisplatin combination, at 5 µM",2.83%
same,inhibition,"[18]; measured here: BGB IC40 combination 0.05 uM, at 0.05 µM",-9.82%
same,inhibition,"[18]; single agent, at 5 µM",4.08%
same,inhibition,[19]; at 0.5 µM,-7.44% (inactive)
same,inhibition,"[19]; cisplatin combo, at 5 µM",-2.67%
same,inhibition,"[19]; measured here: BGB IC40 combination, at 0.05 µM",1.72%
same,inhibition,[19]; [24],-25.9%
same,inhibition,"[19]; single agent, at 5 µM",-0.712%
same,inhibition,[20]; at 0.5 µM,-8.12% (inactive)
same,inhibition,[20]; [22],-32.5%
same,inhibition,[20]; [23],4.06%
same,inhibition,"[20]; single agent, at 0.05 µM",5.05%
same,inhibition,"[20]; single agent, at 5 µM",-19.6%
